Source: PubChem BioAssay (Sanford-Burnham Center for Chemical Genomics)
NadD block – NadD (S. aureus) enzyme inhibition; purified NadD enzyme, colorimetric absorbance read-out; inhibition, % at 20 µM; 0.78% of 360,000 active; AID 602399; in the data active = inhibition above about 26%
aDG glyco up – alpha-DG glycosylation activation; Pro5-aDG cells, alpha-DG glycosylation AlphaScreen (IIH6); 0% Pro5, 100% B10-LARGE cell signal; activation, % at 10 µM; 0.22% of 360,000 active; AID 624168;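 active = activation of at least 8% versus controls, or a plate z-score of at least 8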;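 note: Pro5 are CHO cells carrying HIG-tagged alpha-DG that lacks glycosylation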
MPTP block – blocks calcium-induced mitochondrial swelling; AID 602449; 1.4% of 360,000 active; isolated mouse mitochondria, Ca2+ swelling absorbance, 30 min; inhibition, % at 10 µM;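 active = inhibition of 50% or more, scaled per plate between neutral and stimulator controls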;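 note: 0% = DMSO wells given calcium and 100% = 1 mM EGTA wells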
H9c2 TAG inh – reduces triacylglycerol accumulation in H9c2 cells | 0.66% of 230,000 active | Nile Red lipid (TAG) fluorescence; cells loaded with 200 µM oleic acid | AID 651582 | inhibition, % at 12.5 µM;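 active = pattern-corrected inhibition of lipid staining of at least 50% with the nuclear-stain viability signal not falling by more than 50%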;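 note: 0% = DMSO wells and 100% = triacsin C control wells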
MPTP counter – Rhodamine 123 counter-screen of mitochondrial pore hits; shares compounds with MPTP block; isolated mitochondria, membrane potential, Rhodamine 123 fluorescence; inhibition, % at 10 µM; 78% of 5,000 active; in the data active = inhibition above about 22%;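 note: 0% = DMSO vehicle and 100% = positive control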
MPTP abs DR – MPTP inhibition, dose response swelling confirmation. shares compounds with MPTP block. isolated mitochondria swelling, absorbance. IC50, µM. 58% of 780 active. AID 651561; in the data active = IC50 below about 20 µM
MPTP cs DR – MPTP inhibitor counter-screen activity, dose response; shares compounds with MPTP block; isolated mitochondria counterscreen, fluorescence read-out; IC50, µM; 49% of 780 active; in the data active = IC50 below about 80 µM
Starred values were filed as active, the others as inactive; i = inactive; x = no result shown; ! = not active in a repeat. This is a sample that favours compounds with a hit; in the whole collection about 2.7% have one here.

SMILES	NadD block	aDG glyco up	MPTP block	H9c2 TAG inh	MPTP counter	others
COc1ccc(-c2c(C(F)(F)F)[nH]n3c(=O)cc(-c4ccccc4)nc23)cc1	17.1	0.0	81.9*	19.0	41.9*
Cc1cc(C)n(CCc2nc(-c3ccco3)cs2)n1	13.9	0.0	54.8*	x	-5.7	MPTP abs DR=>100;MPTP cs DR=>80
O=C(Nc1nc(-c2ccccn2)cs1)c1ccco1	1.2	1.4	0.5	30.4	x
Cc1cc(=O)[nH]c(SCC(=O)Nc2ncc(S(=O)(=O)c3ccc([N+](=O)[O-])cc3)s2)n1	10.9	0.3	1.6	12.4	x
COc1cc(CSc2nnnn2-c2ccc(C)cc2)cc(OC)c1OC	-5.2	2.9	91.9*	x	88.6*
O=S(=O)(NC1CC(NS(=O)(=O)OCC(Cl)(Cl)Cl)C2CCCCC12)OCC(Cl)(Cl)Cl (configuration not stated)	-5.8	0.0	69.8*	-10.6	101.9*
Cc1ccc(NC(=S)Nc2cccc3ccccc23)cc1F	4.3	0.2	64.1*	11.1	84.3*
S=C(NCc1ccco1)Nc1cc(Cl)c(Cl)cc1Cl	-9.3	0.1	88.3*	x	85.0*
Cc1cc(Nc2ccc(F)c(F)c2)nc(-c2ccccc2O)n1	-2.5	0.2	89.9*	10.6	60.1*
CCc1ccc(NC(=O)Nc2cccc(OC)c2)cc1	-7.1	1.1	63.0*	x	77.3*
NS(=O)(=O)c1ccc(NC(=O)COc2cccc3ccccc23)cc1	-5.6	0.2	0.6	13.3	x
O=C(N/N=C/c1cc(Br)c(O)c(Br)c1O)c1ccc2c(c1)OCCO2	2.7	0.1	-1.9	x	x
COC(=O)c1cccc(NC(=S)Nc2cc(Cl)ccc2OC)c1	4.2	0.1	1.1	-1.8	x
O=C(O)c1ccc(N2CC3CC(C2)c2cccc(=O)n2C3)c(NC(=S)Nc2ccc(Br)cc2)c1 (configuration not stated)	1.5	-0.1	89.2*	-24.5	93.0*
Clc1nnc(N/N=C/c2ccccc2)c2ccccc12	-6.2	-0.2	0.2	x	x
Cc1ccc(/C=C/C(=O)OCC(=O)N(C)c2c(N)n(Cc3ccccc3)c(=O)[nH]c2=O)o1	0.3	-0.1	-1.7	-3.0	x
CCc1ccccc1NC(=O)COc1ccc(N2CC(C(N)=O)CC2=O)cc1 (configuration not stated)	-0.7	-0.1	-1.7	x	x
Oc1c(C=C2N=c3ccccc3=N2)sc(=S)n1C1CCCCC1	4.0	0.0	77.1*	0.2	-6.8	MPTP abs DR=>100;MPTP cs DR=>80
COc1cc(OC)c(NC(=S)Nc2cccc(C)c2)cc1Cl	-1.0	0.1	1.4	x	x
Cc1cccnc1NC(=O)Nc1cccc(F)c1	2.6	0.4	0.1	9.0	x
N/C(=N\S(=O)(=O)c1cc(C(F)(F)F)cc(C(F)(F)F)c1)c1ccc(Cl)cc1	-8.2	0.2	83.1*	-24.9	88.4*
CNC(=O)c1cc(Oc2ccc(NC(=O)Nc3ccc(Cl)c(C(F)(F)F)c3)cc2)ccn1	22.8	1.0	56.6*	-8.0	46.1*
CN1CCN(c2nc(-c3ccccc3)nc(-c3ccccc3)c2C#N)CC1	-5.9	0.3	68.8*	21.8	-5.3	MPTP abs DR=16.7*;MPTP cs DR=>80
O=C(O)c1cc(S(=O)(=O)Nc2ccc3cn[nH]c3c2)ccc1Cl	-4.5	0.2	0.5	-4.0	x
CC1CCCN(c2nc3ccccc3nc2C(C#N)S(=O)(=O)c2cccs2)C1 (configuration not stated)	1.0	-0.2	92.6*	x	66.6*
SMILES	NadD block	aDG glyco up	MPTP block	H9c2 TAG inh	MPTP counter	others
COc1cc(/C=C/c2sc3ccccc3[n+]2CCCS(=O)(=O)[O-])ccc1O	-1.1	-0.3	56.0*	6.1	-11.4
NC(=O)CC1(c2ccccc2)CCCCC1	-0.9	-0.1	-0.7	-8.4	x
Cc1c(/C=N/NC(=O)c2ccccc2O)c2ccccn2c1C(=O)c1ccc(F)cc1	29.4	-0.5	98.0*	x	56.4*
Cc1[nH]c2ccccc2c1/C=C(\C#N)S(=O)(=O)c1ccccc1	-12.3	0.0	72.1*	x	60.8*
COc1ccc(-c2ccccc2)cc1NC(=O)[C@@H]1O[C@H](CO)[C@@H](O)[C@H]1O	-1.5	-0.2	0.5	-7.8	x
Cc1ccc(S(=O)(=O)Nc2ccccc2CNc2ccc(Br)cn2)cc1	1.4	0.4	67.6*	-29.5	70.5*
CCOC(=O)c1c(NC(=O)CSc2nc3ccccc3s2)sc(C(C)=O)c1C	-1.3	1.8	85.7*	x	50.1*
CN(C)C1=C(Cl)C(=O)N(c2ccc(Cl)c(Cl)c2)C1=O	3.3	0.1	1.0	-1.8	x
CCOC(=O)CCC(=O)Nc1ccc(S(=O)(=O)N2CCc3ccccc32)cc1	2.1	0.0	0.6	x	x
COc1cc(CNc2nc3ccccc3n2Cc2ccccc2)ccc1O	-5.9	0.3	-0.3	-7.2	x
O=C(Nc1ccc(Cl)cc1)N1CCC(c2nc(-c3ccc(F)cc3)no2)CC1	-16.1	0.9	90.3*	x	75.6*
Cc1ccc(N2CCN(S(=O)(=O)N3CCCCC3)CC2)cc1Cl	-1.4	0.0	0.1	x	x
O=C(NCCC1CCCCN1S(=O)(=O)c1cccs1)C(=O)Nc1cccc(F)c1 (configuration not stated)	-15.3	0.2	-0.2	-4.0	x
CCC(=O)N1CCC(C)(C(=O)Nc2nccc3ccccc23)C1 (configuration not stated)	-1.0	0.2	0.1	-3.8	x
Cn1cc(Cl)c(C(=O)NC(=S)Nc2sc3c(c2C#N)CCCCC3)n1	20.9	-0.6	83.4*	1.3	21.2*
COc1c(/C=N/Nc2ccc([N+](=O)[O-])cc2[N+](=O)[O-])c(C)nn1-c1ccccc1	14.8	-0.4	10.3	25.3	x
COC(=O)[C@]1(C)N[C@H](c2ccc(-c3cccc(Cl)c3)cc2)[C@@H]2C(=O)N(C)C(=O)[C@@H]21	-6.7	0.3	0.9	34.1	x
CN(C)CC/C=C1/c2ccccc2Sc2ccc(Cl)cc21	-2.4	-0.3	94.7*!	2.6	-7.9
O=C(NC1CCCCC1)c1cc([N+](=O)[O-])[nH]n1	-4.8	-0.2	-2.3	x	x
CCCCc1ccc(C2C3=C(CC(C)(C)CC3=O)NC3=C2C(=O)c2ccccc23)cc1 (configuration not stated)	22.5	1.7	70.7*	x	52.6*
Cc1ccc(C(=O)N/N=C/c2cccnc2)cc1Cl	-2.3	-0.4	0.3	3.1	x
CCOC(=O)C(=O)N(C)c1c(CC)nc2c(OCc3ccccc3)cccn12	-2.1	-0.4	0.0	1.3	x
CCN1C(=O)[C@H]2[C@@H](c3ccc(-c4cccc(Cl)c4)c(OC)c3)N[C@@](Cc3ccccc3)(C(=O)OC)[C@H]2C1=O	12.9	0.2	-0.2	44.1	x
Cc1ccc(OCC(=O)NC2CCS(=O)(=O)C2)c([N+](=O)[O-])n1 (configuration not stated)	3.4	0.0	-1.6	5.7	x
COC(=O)[C@@]1(Sc2ccc(C)cc2)CC(=O)N[C@@H]1c1ccc(C(F)(F)F)cc1	-10.3	0.1	-0.8	x	x
